Sampled rows, rich in hits. Any-hit rate of the full collection: about 2.6%.
ABHD5 PLIN5 PPI – inhibitors of human ABHD5-perilipin-5 interaction; Q00G26+Q8WTS1; Split G. princeps luciferase complementation, luminescence, 4 h; inhibition, % at 4 µM; actives 0.78% (n = 360,000);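 active = inhibition above the mean inhibition across every tested compound plus 3 SD, cut at about 22% in these data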
TLR9-MyD88 inh – blocks human TLR9 binding to MyD88 | CHO BLA complementation TLR9-MyD88, CCF4 FRET ratio | inhibition, % at 4.98 µM | actives 0.21% (n = 340,000);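 active = inhibition above the mean over all tested compounds plus 3 SD, cut at about 21% in these data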
Granule exo inh – blocks lytic granule exocytosis. TALL-104 LAMP-1 surface exposure, flow cytometry; cells stimulated with thapsigargin and PMA. inhibition, % at 10 µM. actives 0.66% (n = 360,000);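 active = inhibition above about 55%, limit read from the data; inconclusive = no clear call, values can overlap the other calls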
NOD2 RIPK2 PPI – NOD2-RIPK2 protein interaction inhibition | AID 624267 | CHO BLA complementation NOD2-RIPK2, CCF4 ratio | actives 0.38% (n = 360,000) | O43353 | inhibition, % at 4.98 µM; in the data active = inhibition above about 21%
Target sequence (O43353 whole entry, looked up): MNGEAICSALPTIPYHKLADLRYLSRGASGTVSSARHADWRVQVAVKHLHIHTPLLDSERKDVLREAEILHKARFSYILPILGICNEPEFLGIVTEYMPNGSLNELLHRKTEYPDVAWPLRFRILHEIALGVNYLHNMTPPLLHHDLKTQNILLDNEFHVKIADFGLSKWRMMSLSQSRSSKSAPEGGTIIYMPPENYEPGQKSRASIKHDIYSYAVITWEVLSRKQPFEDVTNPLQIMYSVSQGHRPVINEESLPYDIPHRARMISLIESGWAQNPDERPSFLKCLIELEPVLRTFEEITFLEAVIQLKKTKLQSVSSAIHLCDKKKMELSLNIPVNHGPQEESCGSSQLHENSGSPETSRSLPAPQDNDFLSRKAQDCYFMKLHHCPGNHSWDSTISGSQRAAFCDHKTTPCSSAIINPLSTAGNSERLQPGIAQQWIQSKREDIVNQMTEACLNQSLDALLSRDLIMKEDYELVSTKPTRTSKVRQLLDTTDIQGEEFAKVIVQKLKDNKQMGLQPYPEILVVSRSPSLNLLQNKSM
TLR4 MyD88 comp – inhibitors of human TLR4-MyD88 binding; O00206+Q99836; HeLa CL3-4 TLR4/MyD88 BLA complementation, FRET ratio; inhibition, % at 8.4 µM; actives 0.18% (n = 200,000); AID 861; in the data active = inhibition above about 25%
PRMT1 FP inh – PRMT1 (human) inhibition, primary screen. Q99873. recombinant PRMT1, activity-based probe fluorescence polarization. inhibition, % at 2.79 µM. actives 1.3% (n = 370,000). AID 652257;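 active = inhibition above about 21% made by adding two undisclosed values, limit read from the data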
Hits are given with their value; . = inactive; ? = inconclusive; / = not tested or not shown.

SMILES | ABHD5 PLIN5 PPI | TLR9-MyD88 inh | Granule exo inh | NOD2 RIPK2 PPI | TLR4 MyD88 comp | PRMT1 FP inh
CCC(C)(C)n1nnnc1CN(Cc1ccco1)Cc1cc2cc3c(cc2[nH]c1=O)OCO3 | 23 | . | . | . | . | /
COc1cc(C(Nc2ccc3c(c2)OCO3)C(=O)NC2CCCCC2)cc(OC)c1OC (configuration not stated) | . | . | . | . | . | 25
Cc1cccc(NC(=O)NN(C(=O)c2ccccc2Cl)C(C)(C)C)c1 | / | / | / | / | / | .
CC(=O)Nc1ccc(NC(=S)NC(=O)/C=C/c2ccco2)cc1 | . | . | . | . | / | 21
COP(=O)(O)[C@@H](CC(C)C)NC(=O)OCc1ccccc1 | / | / | / | / | / | .
CN(c1ccccc1)S(=O)(=O)c1ccc(C(=O)NCc2ccc(F)cc2)cc1 | . | . | . | . | / | .
CCOC(=O)C1=C(C)N=c2s/c(=C3/C(=O)Nc4ccccc43)c(=O)n2C1c1ccc(C)cc1 (configuration not stated) | . | . | . | . | . | 23
Cn1c(/C=C/c2ccc(Cl)cc2)c([N+](=O)[O-])c(=O)n(C)c1=O | 22 | . | . | . | / | .
Cc1ccc(/C=N/Nc2cc(C)nc(NCc3ccccc3)n2)cc1 | . | . | 88 | . | / | .
Cc1ccc(C)c(C(=O)COc2ccc(C)nc2[N+](=O)[O-])c1 | . | . | . | . | . | 21
COc1cc(NC(=O)Cn2ncc3c2-c2ccccc2OC3)cc(OC)c1OC | . | . | . | 30 | . | .
NC1=NC(=O)C(=Cc2ccccc2)S1 | . | . | . | . | / | .
CC(C)(C)c1ccc(NC(=O)c2cc(C3CCCN(S(=O)(=O)c4cccc5cccnc45)C3)on2)cc1 (configuration not stated) | . | / | ? | . | / | .
CCCCCCCCN1C(=O)[C@@H](CC(=O)N2CCSCC2)C[C@@]2(C(=O)OC)C1=C[C@H](C(C)(C)C)O[C@@H]2C | / | / | / | / | / | .
O=C(NC1CCCCCC1)c1ccc(Br)o1 | . | . | . | . | / | .
O=C(O)CCCN1C(=O)C2C3CC(C2C1=O)C1C(c2ccccc2)c2sc(=O)[nH]c2SC31 (configuration not stated) | . | . | . | . | . | .
COc1ccc(/C=C/C(=O)c2ccccc2)cc1COc1ccc(F)cc1 | 22 | . | . | . | . | .
O=C(CN1C(=O)/C(=C\c2ccco2)SC1=S)Nc1ccc(O)cc1C(=O)O | . | . | . | . | / | 43
CNC(=S)N/N=C/c1c2ccccc2c(Cl)c2ccccc12 | . | . | 56 | . | / | .
CCOC(=O)c1c2c(n(-c3ccc(OC)cc3)c1C)C(=O)C(=O)c1ccccc1-2 | . | . | 98 | . | / | /
Nc1ccccc1-c1nnc(-c2ccccc2N)n1N | . | . | . | . | . | .
CC(=O)Nc1cccc(C(=O)/C=C/c2ccco2)c1 | 29 | . | . | . | . | 21
CCN1C(=O)/C(=C2\SC(=S)N(NC(=O)c3cccnc3)C2=O)c2ccccc21 | . | . | . | . | / | 21
Cn1c(-c2cccs2)[n+](C)c2ccccc21 | . | . | . | . | . | .
COC(=O)N1C[C@H](OCc2cn(-c3cc(Cl)cc(Cl)c3)nn2)[C@H](OCc2cn(-c3cc(Cl)cc(Cl)c3)nn2)C[C@@H]1c1ccccc1Br | / | / | / | / | / | .
SMILES | ABHD5 PLIN5 PPI | TLR9-MyD88 inh | Granule exo inh | NOD2 RIPK2 PPI | TLR4 MyD88 comp | PRMT1 FP inh
CC(=O)Nc1cccc(C(=O)/C=C/c2ccc[nH]2)c1 | . | . | . | . | / | 22
CC(C)C[C@H]1CN([C@@H](CC(C)C)CN2CCC[C@@H]2CN2C(=S)NC[C@@H]2Cc2ccc(O)cc2)C(=S)N1CCc1ccccc1 | . | / | . | . | / | .
C#CC[N+](C)(C)CCCCCCCCCC | . | . | . | . | . | .
O=C(c1ccco1)N1CCN(C(=O)c2cnn(-c3ccc(F)cc3)c2-n2cccc2)CC1 | . | . | . | . | / | .
COc1ccc(-c2cc3ccc(OC(C)C(=O)O)cc3oc2=O)cc1 (configuration not stated) | 22 | . | . | . | / | .
COC(=O)[C@]12C[C@H](CC(=O)N3CCN(C(=O)C4CC4)CC3)C(=O)N(CCC3=CCCCC3)C1=C[C@H](COCc1ccccc1)O[C@@H]2C | / | / | / | / | / | .
COc1ccc(-c2csc(/C(C#N)=C\c3ccc(O)c([N+](=O)[O-])c3)n2)cc1OC | . | . | 93 | . | / | .
